From PubChem
DAT uptake mod = changed hDAT dopamine uptake under cocaine IC80, either direction, primary screen, cocaine antagonist project, cell-based, LLC-PK1 hDAT, [14C]-dopamine uptake, MLSMR; LLC-PK1 hDAT cells, [14C]-dopamine uptake with cocaine IC80; actives deviate in either direction; actives 1.3% (n = 110,000); B-score at 10 µM; AID 449768, 2010;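 active means Z score or B-score, a plate-position-corrected score, falls beyond the plate's 99.7% confidence bounds, in either direction; inactive means both scores lie inside the 99.7% bounds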
Target sequence (Q01959 whole entry, looked up): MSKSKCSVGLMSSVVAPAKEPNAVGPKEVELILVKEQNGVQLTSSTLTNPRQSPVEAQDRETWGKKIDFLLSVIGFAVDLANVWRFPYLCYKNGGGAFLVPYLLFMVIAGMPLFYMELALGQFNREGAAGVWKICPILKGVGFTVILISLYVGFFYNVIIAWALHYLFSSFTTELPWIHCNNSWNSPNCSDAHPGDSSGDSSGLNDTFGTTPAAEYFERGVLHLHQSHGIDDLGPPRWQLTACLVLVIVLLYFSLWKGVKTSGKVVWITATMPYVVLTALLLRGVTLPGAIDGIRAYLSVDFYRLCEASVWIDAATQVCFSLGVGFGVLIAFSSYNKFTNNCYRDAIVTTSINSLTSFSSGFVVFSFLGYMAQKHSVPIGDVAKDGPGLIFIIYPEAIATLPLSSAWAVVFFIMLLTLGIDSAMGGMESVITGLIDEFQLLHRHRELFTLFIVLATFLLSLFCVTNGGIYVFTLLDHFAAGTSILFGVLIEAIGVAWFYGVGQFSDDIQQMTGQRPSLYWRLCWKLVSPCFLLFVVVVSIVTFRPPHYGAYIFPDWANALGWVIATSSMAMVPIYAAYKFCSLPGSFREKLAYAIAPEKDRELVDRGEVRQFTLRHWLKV
Plk1 PBD FP = Plk1 polo box domain binding inhibitors, primary screen, biochemical, fluorescence polarization; actives 0.13% (n = 97,000); inhibition, %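 (tested at about 20 µM)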; AID 693, 2007; Plk1 PBD phosphopeptide binding; in the data active means inhibition above about 34%, passing the limit was not always enough
PLK1 inh = human PLK1 kinase inhibitors, primary screen, biochemical, TR-FRET; recombinant PLK1 kinase, TR-FRET peptide phosphorylation; inhibition, % at 10 µM; AID 619, 2007; actives 0.53% (n = 97,000); Serine/threonine-protein kinase PLK1 (Homo sapiens), P53350;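 active means inhibition of 50% or more in the single-concentration screen; inactive means inhibition below 50%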
PTK2B oligo ant = antagonists of Pyk2 self-association, primary screen, Q293 cells, FERM NanoBiT luminescence, HTS; Protein-tyrosine kinase 2-beta (Homo sapiens), Q14289; hits give low values; z-score (the deposit names both 25 µM and 10 µM); actives 0.83% (n = 99,000); AID 1347419, 2020;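 active means Z-score of -3 or lower, scaled per plate to the spread of control and sample wells; inactive means z-score above -3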;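 further: negative z-score means lost luminescence so less FERM oligomerization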
SDO1 yeast rescue = growth rescue of sdo1-depleted yeast, primary screen, S. cerevisiae, bone marrow failure model; S. cerevisiae sdo1-depleted JHY4D growth rescue, OD600 30 h; hits give high values; pdr5 snq2 efflux-pump mutant strain; z-score at 10 µM; actives 0.21% (n = 140,000); AID 817, 2007;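 active means z-score above 3 at both the 24 hr and the 30 hr optical density reads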
Cav32 inh = Cav3.2 calcium influx blockers – cell-based, Fluo-4 calcium fluorescence, FDSS, MLSMR library, primary screen; Voltage-dependent T-type calcium channel subunit alpha-1H (Homo sapiens), O95180; Cav3.2-expressing cells; hits give low values; B-score at 10 µM; actives 4% (n = 100,000); AID 449739, 2010;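 active means single-dose well whose peak fluorescence ratio is a statistical outlier from its plate by either plate-standardised score or position-corrected B-score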
Of the large screens only hits and unclear results are named; the others gave an inactive call. Rows were chosen to be rich in hits. Some 4.7% of all compounds tested hit in one or more screens of this group.

O=C(CCN1CCN(c2ccccc2)CC1)Nc1nccs1	PLK1 inh 65
Cc1ccccc1Cn1nc(C)c(NC(=O)c2sc3ccccc3c2Cl)c1C	Cav32 inh -6.8
N#Cc1ccc(C(c2nnnn2Cc2ccccc2)N2CCCC2)cc1 (stereo not given)	DAT uptake mod -9.3
Cc1onc(-c2ccccc2Cl)c1C(=O)Oc1cc(N)n(S(=O)(=O)c2ccc(F)cc2)n1	none
Nc1ccccc1Nc1ccccc1	DAT uptake mod 2.5
Cc1nn(-c2ccccc2)c(C)c1C(=O)OC/C(O)=C(\C#N)c1nc2ccccc2[nH]1	DAT uptake mod -7.9 (no result: Cav32 inh)
Cc1ccc(C)c(N2CCN(C(c3ccc(N(C)C)cc3)c3nnnn3C(C)(C)C)CC2)c1 (stereo not given)	Cav32 inh -5.5
CC(C)CC(NC(=O)C(COC(C)(C)C)NC(=O)C(Cc1ccc(O)cc1)NC(=O)C(CO)NC(=O)C(Cc1c[nH]c2ccccc12)NC(=O)C(Cc1cnc[nH]1)NC(=O)C1CCC(=O)N1)C(=O)N[C@@H](CCCN=C(N)N)C(=O)N1CCCC1C(=O)NNC(N)=O (stereo not given in full)	none (no result: DAT uptake mod, Plk1 PBD FP, PLK1 inh, PTK2B oligo ant, SDO1 yeast rescue)
O=C(CCNC(=O)Cn1ccc2ccccc2c1=O)NCCc1ccc(Cl)cc1	none (no result: DAT uptake mod, Plk1 PBD FP, PLK1 inh, PTK2B oligo ant, Cav32 inh)
C/C(CC(=O)NCc1ccco1)=N\NC(=O)Cc1ccc(Cl)cc1	none
CCSc1nnc(CNC(=O)C23CC4CC(CC(C4)C2)C3)n1C1CCCCC1	none (no result: DAT uptake mod, Plk1 PBD FP, PLK1 inh, PTK2B oligo ant, Cav32 inh)
O=C(C1CCC(CNS(=O)(=O)c2cccc3nsnc23)CC1)N1CC=C(c2ccccc2)CC1 (stereo not given)	Cav32 inh -7.9 (no result: PTK2B oligo ant)
COc1ccc(CCNC(=O)COC(=O)c2ccc(Br)o2)cc1	Cav32 inh -3.8
Cc1ccc(-c2cc(C(=O)N/N=C/c3c(C)nn(-c4ccccc4)c3C)[nH]n2)cc1	PTK2B oligo ant -3 (no result: DAT uptake mod, Cav32 inh)
CC(C)Oc1ccc(CC2CCC(=O)N(C)C2=O)cc1 (stereo not given)	none (no result: DAT uptake mod, Plk1 PBD FP, PLK1 inh, PTK2B oligo ant, Cav32 inh)
CC(O)[C@@H](C(=O)N1CCNCC1)n1cc(CCCCN)nn1 (stereo not given in full)	none (no result: Plk1 PBD FP, PLK1 inh, PTK2B oligo ant, SDO1 yeast rescue)
COc1cccc(C2CC(c3cccs3)=NN2C(=O)CSc2nc3c(cnn3-c3ccc(F)cc3)c(=O)[nH]2)c1OC (stereo not given)	DAT uptake mod 3 (no result: Plk1 PBD FP, PLK1 inh, PTK2B oligo ant)
CC(C(=O)Nc1ccc(F)c(F)c1F)N(C)CC(=O)Nc1ccccc1Br (stereo not given)	none (no result: DAT uptake mod, Plk1 PBD FP, PLK1 inh, PTK2B oligo ant, Cav32 inh)
CCN(CC)S(=O)(=O)c1ccc2oc(Nc3ccc4c(c3)OCCO4)nc2c1	PTK2B oligo ant -3.53
CN(CC(CC(=O)Nc1nncs1)c1ccccc1)S(=O)(=O)c1ccc(Br)cc1 (stereo not given)	Cav32 inh -9.5 (no result: PTK2B oligo ant)
COc1cccc(NC(=O)CCSc2ccc(C)cc2)c1	none (no result: DAT uptake mod, Plk1 PBD FP, PLK1 inh, PTK2B oligo ant, Cav32 inh)
Cc1ccc(NC(=O)C2CCCN2S(=O)(=O)c2ccc3c(c2)n(C)c(=O)c(=O)n3C)cc1C (stereo not given)	none (no result: DAT uptake mod, Plk1 PBD FP, PLK1 inh, PTK2B oligo ant, Cav32 inh)
CCOC(=O)N1C2=NC(C(=O)OC)=C(C(=O)OC)[C@@H]3N(C)c4ccc(OC)cc4[C@]23C[C@H]1C(=O)OC	DAT uptake mod 1.6 (no result: Plk1 PBD FP, PLK1 inh, PTK2B oligo ant, SDO1 yeast rescue)
C=CCNC(=S)NNc1nc2c(c(=O)[nH]1)C1(CCCCC1)Cc1ccccc1-2	none (no result: DAT uptake mod, Plk1 PBD FP, PLK1 inh, PTK2B oligo ant, Cav32 inh)
COc1ccc(C2(O)CCN(CC(=O)Nc3nccs3)CC2)c(OC)c1	Cav32 inh -4.66
Oc1c(Cl)cc(Cl)cc1C=Nc1ccc(Br)cc1	Cav32 inh -7.6
FC(F)(F)c1nc(N2CCCC2)ncc1-c1nnnn1-c1ccc(Cl)cc1	Cav32 inh -4.8
CN1c2ccccc2C(O)=C(C(=S)Nc2ccc(F)c(Cl)c2)S1(=O)=O	Cav32 inh -11
CCOc1ccc(N(C(=O)/C=C/C(=O)Nc2cc(C)on2)C(C(=O)NC2CCCC2)c2ccccc2C)cc1 (stereo not given)	Cav32 inh -5.38
O=C(c1ccc2c(c1)N(Cc1ccccc1)CCS2)N1CCCCC1	Cav32 inh -8.3 (no result: PTK2B oligo ant)
COc1ccc(CCNC(=O)COC(=O)c2ccc(Br)o2)cc1OC	none
O=C(NC1CCCCC1)N1CCN(c2ccccc2)CC1	none
COCCn1nnnc1C(c1cccs1)N1CCN(c2cccc(C(F)(F)F)c2)CC1 (stereo not given)	Cav32 inh -5.4
CC(C)CNC(=O)c1ccccc1NC(=O)CCSc1ccccc1	none (no result: DAT uptake mod, Plk1 PBD FP, PLK1 inh, PTK2B oligo ant, Cav32 inh)
Cc1ccc(SCCNC(=S)Nc2ccc(C)c(C)c2)cc1	Cav32 inh -4.4
Cc1ccccc1CSCCNC(=O)CN(c1ccc2c(c1)OCO2)S(C)(=O)=O	Cav32 inh -4.3
S=C(NCCSCc1c(Cl)cccc1Cl)Nc1ccccc1	Cav32 inh -5.8
O=[N+]([O-])c1ccc(NCCNS(=O)(=O)c2ccccc2)c(C(F)(F)F)c1	Cav32 inh -4.9
CC(NC(=O)CSc1nnc(-c2cccc(S(=O)(=O)N3CCCCC3)c2)o1)C12CC3CC(CC(C3)C1)C2 (stereo not given)	Cav32 inh -7
CC(=O)N=c1sc2cc(C)ccc2n1C	none
COC(=O)c1ccc(NC(=O)CSC2=NC(=O)C(c3ccccc3)C(=O)N2)cc1 (stereo not given)	none (no result: DAT uptake mod, Plk1 PBD FP, PLK1 inh, PTK2B oligo ant, Cav32 inh)
Cc1ccc(N2C(=O)N(CC(=O)NCc3ccc(Cl)cc3)C(=O)C2C)cc1 (stereo not given)	Cav32 inh -5.2
Cc1nc2sc(C(c3ccc(Br)cc3)N3CC(C)OC(C)C3)c(O)n2n1 (stereo not given)	DAT uptake mod 2.6
O=C(O)c1cccc(N2C(=O)CSC2c2c(F)cccc2Cl)c1 (stereo not given)	none
c1ccc(OCCSc2nnnn2-c2ccccc2)cc1	Cav32 inh -6
CCCCC(c1nnnn1Cc1ccco1)N1CCN(c2nc3ccccc3s2)CC1 (stereo not given)	none
O=C(c1ccc(COc2ccccc2Cl)o1)N1CCN(Cc2ccc3c(c2)OCO3)CC1	Cav32 inh -4.9
CCc1cccc(CC)c1-n1c(SCC(=O)c2c(N)n(C)c(=O)n(C)c2=O)nnc1-c1cccnc1	none (no result: DAT uptake mod, Plk1 PBD FP, PLK1 inh, PTK2B oligo ant, Cav32 inh)
O=C(CSc1nc2c(cnn2-c2ccccc2)c(=O)[nH]1)N1CCOCC1	none
CC(=O)n1cc([C@H]2C=C(C(N)=O)O[C@@H](OCc3ccc(CO)cc3)C2)c2ccccc21	none (no result: Plk1 PBD FP, PLK1 inh, PTK2B oligo ant, SDO1 yeast rescue)
O=S(=O)(NCc1ccco1)c1ccc(Cl)nc1	none (no result: DAT uptake mod, Plk1 PBD FP, PLK1 inh, Cav32 inh)
CSCCC(NC(=O)c1ccccc1Br)C(=O)Nc1ccc(C)cc1 (stereo not given)	none (no result: DAT uptake mod, Plk1 PBD FP, PLK1 inh, PTK2B oligo ant, Cav32 inh)
COC(=O)c1ccc(COC(=O)c2ccc(SC)cc2OC)cc1	none (no result: DAT uptake mod, Plk1 PBD FP, PLK1 inh, PTK2B oligo ant, Cav32 inh)
CCCNC(=O)c1ccccc1NC(=O)c1ccccc1N(C)S(=O)(=O)c1ccc(C)cc1	Cav32 inh -4.7
